The supplement of paper PMC6555819

tested on: RXRa homodimer (NR concentration 180 nM); assay: PBM binding z-score (relative to random genomic background probes); higher = stronger binding; sequences stand for … in GC…GCGATTGACAGCGTAGAATGAAGG
In short: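 Probes were double-stranded and carried 34-nt variable regions with direct-repeat seeds, single-nucleotide variants, half-site ablations and random human genomic background sequences, printed on custom Agilent 4×180K protein-binding microarrays. Arrays were incubated 1 h with ligand-free nuclear receptor dimers in PBS pH 7.4, 2% milk, 0.02% Triton X-100, 1 mM DTT, 0.2 mg/mL BSA and 0.4 mg/ml salmon testes DNA. Antibodies against each partner (one per run) detected binding, and scanned fluorescence was regression-normalized. Binding z-scores use the random background probes as reference.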

Sequence	PBM binding z-score
ATACCAAGGTGATAGTGAGGTCGTTGATACTAAC	1.84
ATCTCTAGGTACGACTCAGTTCAGTGAAGAACGC	0.123
TCAGACAGGTGAAGGTAATTCAGGTACGCAGTCG	1.08
ATATGTAGGTTACATCCGGGTCATACAGGCTATG	3.05
GCTAGTTGGTCAGGAAAAGGTCACACACCGGTCG	4.98
TCGAGTAGGCTAGTCGGGGCATTCAGCCAACATA	-0.347
ACTCGGAGGACAAAGTTCAGAGCTACGCCAGTGA	1.63
ACTAGTTGGTCAGCTGAGGTTACACACAATTCGG	1.31
TCATGTAGATCAAGCAGGTTAAGAAAGCCTGAGT	0.48
CCTACTGGGCCATCAGGTCAGTGATATCAACGTT	0.552
ATCTCTAGGTAACGTTCAGTGAAAGATCGATAGA	0.277
TCTAGCAGGCCAGAGGGTCACTCAGGAGGTACGG	2.54
ATCGAAAGGTCGAGGTGACTATAGAGAAAGGGAA	4.45
TCTATGAGTTGAAGGGCAACCGACGAGTCCGTTT	0.971
CCTACTGGGCCATTCGGAGGTCATTGATCATATG	2.38
CGAACTAGGCCATCCAGGACAGTGAATACATTGA	0.302
ATCTCTAGCTAAAGATAGTTCAGTGAATGCAAAT	0.159
TGAAAGAGGTTATAAGATCAGGGAACGTTGCAAA	2.37
CCTACTGGGCCTTTCAGAGGTCATTGATCATATG	3.84
GGAACGAGGGCAAGTTGATAACAGAGTTTGATGG	0.775
TCAGACAGGCGAAGGTAACTCAGGTACGCAGTCG	0.579
TCATATAGGTAAAAGCTGAAAGTCGGTGTGGTAA	0.496
